Several values for one entry are separate records, joined by “and”; a condition that tells them apart may be missing. Equal entries are not always repeated. The campaign covered roughly 5,500 compounds. About 2,000 (36%) were called active. Another 18% or so got no clear call; they are omitted. No stated cut-off is given here; in the data, active means normalized growth mostly below about 0.91 (no sharp cut-off); inconclusive means no clear call, values can overlap the other calls; inactive means mostly above about 0.92. The list shows a part of the results.
Assay: chemical genetic growth profiling, strain panel (AID 1159580);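 further: tested at 20 µM; growth read once vehicle control cultures reached saturation at 30 °C; 1 = growth at the plate median or of vehicle wells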
Conditions: S. cerevisiae deletion strains, growth OD

Measured: normalized growth

N#Cc1c(Cl)c(Cl)c(Cl)c(C#N)c1Cl
inactive: locus YAL013W, strain DEP1, stronger effect = lower value 1 | locus YBR021W, strain FUR4, stronger effect = lower value 0.953 | locus YBR229C, strain ROT2, stronger effect = lower value 0.991 | locus YCL029C, strain bik1, stronger effect = lower value 0.976 | locus YDL035C, strain GPR1, stronger effect = lower value 1 | locus YDL074C, strain BRE1, stronger effect = lower value 1.01 | locus YDL101C, strain DUN1, stronger effect = lower value 1 | locus YDL134C, strain PPH21, stronger effect = lower value 0.992 | locus YDL185W, strain tfp1, stronger effect = lower value 0.951 | locus YDL192W, strain arf1, stronger effect = lower value 0.984 | locus YDR101C, strain arx1, stronger effect = lower value 0.986 | locus YDR150W, strain NUM1, stronger effect = lower value 1.01 | locus YDR162C, strain NBP2, stronger effect = lower value 1.01 | locus YDR318W, strain mcm21, stronger effect = lower value 0.975 | locus YDR388W, stronger effect = lower value 0.97 | locus YDR502C, strain sam2, stronger effect = lower value 0.996 | locus YEL061C, strain CIN8, stronger effect = lower value 1 | locus YER110C, stronger effect = lower value 0.976 | locus YER155C, strain BEM2, stronger effect = lower value 0.993 | locus YER167W, strain BCK2, stronger effect = lower value 0.993 | locus YGL078C, strain dbp3, stronger effect = lower value 0.983 | locus YGL086W, strain mad1, stronger effect = lower value 0.976 | locus YGL248W, strain PDE1, stronger effect = lower value 0.994 | locus YGR078C, strain PAC10, stronger effect = lower value 1.01 | locus YGR135W, strain pre9, stronger effect = lower value 0.998 | locus YGR229C, strain SMI1, stronger effect = lower value 1 | locus YGR252W, strain gcn5, stronger effect = lower value 0.932 | locus YHR079C, strain IRE1 (second series), stronger effect = lower value 0.98 | locus YHR094C, strain hxt1, stronger effect = lower value 0.979 | locus YHR129C, strain ARP1, stronger effect = lower value 1 | locus YHR200W, strain rpn10, stronger effect = lower value 0.973 | locus YIL066C, strain RNR3, stronger effect = lower value 0.989 | locus YIL073C, strain SPO22, stronger effect = lower value 0.969 | locus YIL125W, strain kgd1, stronger effect = lower value 0.98 | locus YIR030C, strain dcg1, stronger effect = lower value 0.976 | locus YJL134W, strain LCB3, stronger effect = lower value 0.998 | locus YJL168C, strain set2, stronger effect = lower value 0.985 | locus YJL187C, strain SWE1 (second series), stronger effect = lower value 0.994 | locus YJR043C, strain POL32, stronger effect = lower value 0.994
0.992 (inactive) and 0.126 (active): locus YHR030C, strain SLT2, stronger effect = lower value
1 (inactive) and 0.151 (active): locus YJL095W, strain BCK1, stronger effect = lower value
active: locus YAL021C, strain ccr4, stronger effect = lower value 0.0842 | locus YAL026C, strain drs2, stronger effect = lower value 0.0831 | locus YAL030W, strain snc1, stronger effect = lower value 0.0677 | locus YBL061C, strain skt5, stronger effect = lower value 0.0748 | locus YBR009C, strain hhf1, stronger effect = lower value 0.0742 | locus YBR023C, strain chs3, stronger effect = lower value 0.0756 | locus YBR171W, strain sec66, stronger effect = lower value 0.0931 | locus YBR231C, strain swc5, stronger effect = lower value 0.077 | locus YBR279W, strain paf1, stronger effect = lower value 0.0631 | locus YCL011C, strain gbp2, stronger effect = lower value 0.0716 | locus YCL016C, strain dcc1, stronger effect = lower value 0.0812 | locus YCL061C, strain MRC1, stronger effect = lower value 0.078 | locus YCL069W, strain vba3, stronger effect = lower value 0.0768 | locus YCR088W, strain abp1, stronger effect = lower value 0.0707 | locus YDL005C, strain med2, stronger effect = lower value 0.0898 | locus YDL040C, strain nat1, stronger effect = lower value 0.0666 | locus YDR001C, strain nth1, stronger effect = lower value 0.071 | locus YDR069C, strain doa4, stronger effect = lower value 0.0807 | locus YDR137W, strain rgp1, stronger effect = lower value 0.106 | locus YDR159W, strain sac3, stronger effect = lower value 0.113 | locus YDR195W, strain ref2 0.161 | locus YDR297W, strain sur2, stronger effect = lower value 0.0715 | locus YDR334W, strain swr1, stronger effect = lower value 0.0727 | locus YDR335W, strain msn5, stronger effect = lower value 0.0699 | locus YDR392W, strain spt3, stronger effect = lower value 0.0937 | locus YEL003W, strain gim4, stronger effect = lower value 0.0699 | locus YEL037C, strain rad23, stronger effect = lower value 0.0662 | locus YEL061C, strain CIN8 (second series), stronger effect = lower value 0.0687 | locus YER015W, strain faa2, stronger effect = lower value 0.078 | locus YER016W, strain bim1, stronger effect = lower value 0.0769 | locus YER111C, strain swi4, stronger effect = lower value 0.0874 | locus YER155C, strain BEM2 (second series), stronger effect = lower value 0.108 | locus YFR010W, strain ubp6, stronger effect = lower value 0.0828 | locus YGL167C, strain pmr1, stronger effect = lower value 0.0894 | locus YGL173C, strain kem1, stronger effect = lower value 0.084 | locus YGL227W, strain vid30, stronger effect = lower value 0.0779 | locus YGL240W, strain doc1, stronger effect = lower value 0.0947 | locus YGL253W, strain hxk2, stronger effect = lower value 0.0661 | locus YHR013C, strain ard1, stronger effect = lower value 0.114 | locus YHR027C, strain rpn1, stronger effect = lower value 0.0746 | locus YHR079C, strain IRE1, stronger effect = lower value 0.142 | locus YHR142W, strain chs7, stronger effect = lower value 0.0874 | locus YJL092W, strain hpr5, stronger effect = lower value 0.0707 | locus YJL095W, strain BCK1 (second series), stronger effect = lower value 0.0749 | locus YJL115W, strain asf1, stronger effect = lower value 0.0849 | locus YJL129C, strain trk1, stronger effect = lower value 0.106 | locus YJL154C, strain vps35, stronger effect = lower value 0.07 | locus YJL164C, strain tpk1, stronger effect = lower value 0.0766 | locus YJL166W, strain qcr8, stronger effect = lower value 0.0732 | locus YJR066W, strain TOR1, stronger effect = lower value -0.00264

Source: PubChem BioAssay AID1159580 (chemical genetic matrix, 2015)
